High-throughput results: PubChem BioAssay, several laboratories
ANO1 block: inhibitors of mouse TMEM16A calcium-activated chloride channel. 310,000 tested, 1.2% active. normalized B-score (activity score, 25-100; higher = stronger inhibition) at 10 µM. Q8BHY3. HEK293 TMEM16A/YFP iodide influx fluorescence, ionomycin;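 active = ratio plate-corrected score three or more library SD toward inhibition, starting fluorescence score within five deviations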;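 note: score derived from kinetic fluorescence span divided by baseline fluorescence per well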
Target sequence (Q8BHY3 whole entry, looked up): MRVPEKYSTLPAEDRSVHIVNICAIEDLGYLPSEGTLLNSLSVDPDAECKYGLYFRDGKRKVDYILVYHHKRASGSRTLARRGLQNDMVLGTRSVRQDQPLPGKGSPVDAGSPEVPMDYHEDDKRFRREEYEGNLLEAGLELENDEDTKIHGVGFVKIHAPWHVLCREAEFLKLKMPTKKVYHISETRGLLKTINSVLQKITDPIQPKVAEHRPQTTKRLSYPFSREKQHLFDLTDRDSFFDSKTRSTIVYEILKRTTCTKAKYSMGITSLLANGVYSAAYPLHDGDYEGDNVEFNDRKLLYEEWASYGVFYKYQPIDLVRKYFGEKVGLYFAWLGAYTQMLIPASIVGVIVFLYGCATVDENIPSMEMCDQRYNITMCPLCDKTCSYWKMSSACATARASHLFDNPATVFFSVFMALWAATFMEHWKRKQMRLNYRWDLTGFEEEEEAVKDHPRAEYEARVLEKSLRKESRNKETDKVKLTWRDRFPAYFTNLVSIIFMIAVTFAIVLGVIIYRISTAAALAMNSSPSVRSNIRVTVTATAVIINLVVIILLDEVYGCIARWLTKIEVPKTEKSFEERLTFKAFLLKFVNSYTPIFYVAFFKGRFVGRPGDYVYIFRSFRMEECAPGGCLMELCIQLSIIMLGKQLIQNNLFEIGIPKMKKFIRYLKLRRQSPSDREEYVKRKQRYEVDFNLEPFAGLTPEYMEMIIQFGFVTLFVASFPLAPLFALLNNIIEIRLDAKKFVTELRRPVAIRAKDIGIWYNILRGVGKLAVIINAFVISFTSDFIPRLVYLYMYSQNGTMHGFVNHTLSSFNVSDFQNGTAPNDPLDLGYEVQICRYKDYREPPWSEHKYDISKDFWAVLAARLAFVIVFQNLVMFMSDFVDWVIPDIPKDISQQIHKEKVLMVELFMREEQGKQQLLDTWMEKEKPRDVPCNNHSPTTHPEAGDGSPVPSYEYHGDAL
CHO-K1 Ca PAM: counter-screen for M1 PAMs: effect in parental CHO-K1 cells | 360,000 tested, 0.02% active | ATP EC20, Fluo-8 calcium fluorescence; 0% at ATP EC20, 100% at ATP max | activation, % at 3 µM;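 active = activation above the run cutoff, the mean activation of all test compounds plus 3 SD, cut at about 40% in these data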;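 note: peak over basal fluorescence ratio in a 140 s read after ATP addition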
CHO-K1 Ca antag: nonselective inhibitor or artifact in parental CHO-K1 cells; ATP-induced calcium, Fluo-8 fluorescence; inhibition, % at 3 µM; 360,000 tested, 0.6% active;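 active = inhibition above a per-plate cutoff, the plate's mean sample inhibition plus 3 SD, cut at about 24% in these data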
NTR1 agonist: activates human neurotensin receptor 1 | P30989 | NTR1-U2OS beta-arrestin-GFP spot imaging, agonist mode | activation, % at 20 µM | 330,000 tested, 0.17% active | AID 493036;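 active = activation at or above 40% of the spot to cytoplasm intensity ratio, with at least 20 cells analyzed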
ANO1 activ: mouse TMEM16A channel activation, primary screen; HEK293 TMEM16A/YFP-H148Q/I152L, iodide quench fluorescence; active compounds read low; 340,000 tested, 0.3% active; Q8BHY3; B-score at 10 µM;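 active = fluorescence-ratio B-score plate-corrected deviation score at least 3 library SD below zero, with starting fluorescence score within 5 deviations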;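 note: channel opened by trigger with iodide after compound preincubation; score built on the fluorescence ratio of max minus min over baseline; more negative score means more quench and so TMEM16A activation or potentiation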
M1 ag parental: M1 agonist counterscreen hit in parental CHO-K1 cells. AID 602248. Fluo-8 calcium fluorescence; scaled to maximal ATP response, vehicle zero. 360,000 tested, 0.48% active. activation, % at 3 µM; in the data active = activation above about 15%;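 note: untransfected CHO-K1 host cells lacking M1 receptor as counterscreen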
Each line names hits and unclear results; the compound was inactive in the other large screens. Most compounds without a hit are left out; they make up all but 2.2% or so of the library.

COc1ccc(/C(C)=N/OCC(=O)Nc2nc3ccccc3s2)cc1OC	M1 ag parental 19
Cc1ccc(/C=N/NC(=O)c2nnn(-c3nonc3N)c2-c2ccccc2)o1	M1 ag parental 22
Nc1ccc2c(c1)COc1ccccc1O2	none
CCc1cc(/C(Cc2ccc3ccccc3n2)=N\O)c(O)cc1O	ANO1 block 100
O=S1(=O)CC(N2CCN(CCO)CC2)CN1C1CCCCC1 (stereo unspecified)	none (no result: ANO1 block, NTR1 agonist, ANO1 activ)
CN(C)c1ccc(/C=N/NC(=O)c2nnn(-c3nonc3N)c2COc2ccc(F)cc2)cc1	none
C#CCCCCCCC#CCN(C)C	CHO-K1 Ca antag 26
CCN(CC)CCCN1C(=O)C(O)=C(C(=O)c2ccco2)C1c1ccc(OC(C)C)cc1 (stereo unspecified)	none
CCOc1ccc(/C=C/C(=O)c2c(O)c3ccccc3oc2=O)cc1	none
O=C(Nc1ccc(Cl)cc1)c1csc([C@@H]2O[C@H](CO)[C@@H](O)[C@H]2O)n1	none (no result: ANO1 block, NTR1 agonist, ANO1 activ)
Cc1nc(C(F)(F)F)ccc1C(=O)N1CCC1(C)C(=O)Nc1ccc2c(c1)OCO2 (stereo unspecified)	none (no result: ANO1 block, NTR1 agonist, ANO1 activ)
O=C(C1COc2ccccc2O1)N1CCN(c2ccccc2Cl)CC1 (stereo unspecified)	none
C[C@@H]1CN([C@H](C)CO)S(=O)(=O)c2ccc(Br)cc2O[C@H]1CN(C)C(=O)C1CC1	none (no result: ANO1 block, NTR1 agonist, ANO1 activ)
CSc1nc2c(c(=O)[nH]1)C(c1ccc(F)cc1)CC(=O)N2 (stereo unspecified)	none
COc1ccc(NC(=O)C(Sc2ccccc2)c2ccccc2)c(OC)c1 (stereo unspecified)	CHO-K1 Ca PAM 43.5
COc1ccc2nc3cc(Cl)ccc3c(C#N)c2c1	ANO1 activ -7.23
COc1ccc(CCNC(=O)c2cc3sc(Cl)cc3n2C)cc1OC	CHO-K1 Ca antag 24
CC1CC(C)(C)N(C(=O)CSc2ccc(-c3ccc(F)cc3)nn2)c2ccccc21 (stereo unspecified)	ANO1 block 100
CN(Cc1ccccc1)C(=O)c1ccc(Cc2cn(C)c3ccccc23)nc1	none (no result: ANO1 block, NTR1 agonist, ANO1 activ)
CCN(CC)CCN1CNC(=S)NC1	none (no result: ANO1 block, NTR1 agonist, ANO1 activ)
COc1cccc(/C=N/NC(=O)CNC(=O)COc2cccc(C)c2)c1O	none
CC1(C)N=C(N)N=C(N)N1c1ccc(OCC(=O)N2CCOCC2)c(Cl)c1	none (no result: ANO1 block, NTR1 agonist, ANO1 activ)
CC1(C)Cc2noc(N)c2C(C)(C)N1O	CHO-K1 Ca antag 24.8
CCCCCCn1cc(CN2CC(N(C)CCC)CS2(=O)=O)nn1 (stereo unspecified)	none (no result: ANO1 block, NTR1 agonist, ANO1 activ)
CC1(C)CC(=O)C(C2C3=C(CC(C)(C)CC3=O)Oc3c(Br)cc(Br)cc32)=C(O)C1 (stereo unspecified)	ANO1 block 25
CC(C)(C)S(=O)N1Cc2cn(Cc3ccccc3)c(=O)cc2[C@@H]1CCO (stereo partly specified)	none (no result: ANO1 block, NTR1 agonist, ANO1 activ)
COc1ccc(C(CC(=O)Nc2nccs2)C(C)C)cc1 (stereo unspecified)	M1 ag parental 19
O=C(NCC1CCCO1)C1CCC(=O)N1Cc1ccccc1Cl (stereo unspecified)	CHO-K1 Ca antag 24.9
FC(F)(F)c1ccc(/C=N/NC(=S)NC2CCCCC2)cc1	none
CCOC(=O)CSc1nnc(COc2cccc(C)c2)o1	none
C[C@@H]1CN([C@H](C)CO)S(=O)(=O)c2ccc(C#CC3CCCC3)cc2O[C@H]1CN(C)C(=O)Cc1ccccc1	none (no result: ANO1 block, NTR1 agonist, ANO1 activ)
COc1ccc2c(c1OC)OCC2C (stereo unspecified)	none (no result: ANO1 block, NTR1 agonist)
CC(C)C[C@H]1CNC(=O)C(=O)N1C[C@@H]1CCCN1C[C@H](Cc1ccccc1)N1C[C@H](Cc2ccccc2)N(CCc2ccccc2)C(=O)C1=O	none (no result: ANO1 block, NTR1 agonist, ANO1 activ)
CCOC(=O)C1=CCN(S(=O)(=O)c2ccccc2C)C1c1ccc(Cl)cc1 (stereo unspecified)	none (no result: ANO1 block, NTR1 agonist, ANO1 activ)
Cc1cccc2cc3c(N)c(C(=O)N4CCc5ccccc54)sc3nc12	CHO-K1 Ca antag 44.5, M1 ag parental 32.9
CCOC(=O)C(CCCCCOc1ccc([N+](=O)[O-])cc1)C(=O)OCC	ANO1 block 100
CCOC(=O)c1c(C)[nH]c(C(=O)OCC(=O)Nc2ccc(Cl)cn2)c1C	none (no result: ANO1 block)
COc1ccc(CNc2nc(SCC(=O)NCc3ccco3)nc3ccccc23)cc1	M1 ag parental 16
O=C(O)C1=C[C@@H](c2ccccc2)C[C@@H](OCc2ccc(CO)cc2)O1	ANO1 activ -12.8
Cc1nc2c(c(=O)c3ccccc3n2C)c(=O)n1C1CCCCCC1	none
CCCS(=O)(=O)NC(=O)C1(C)CCCN(C(=O)c2cc(F)ccc2C)C1 (stereo unspecified)	none (no result: ANO1 block, NTR1 agonist, ANO1 activ)
C[C@H]1CN([C@@H](C)CO)C(=O)c2cc(Br)cnc2O[C@@H]1CN(C)C(=O)Nc1ccc(C(F)(F)F)cc1	none (no result: ANO1 block, NTR1 agonist, ANO1 activ)
CN(C)CC(CCC(CN(C)C)C(=O)c1ccccc1)C(=O)c1ccccc1 (stereo unspecified)	ANO1 activ -9.5 (no result: ANO1 block, NTR1 agonist)
COCCN1C(=O)COc2ccccc2C1C(=O)NC1CCCC1 (stereo unspecified)	none (no result: ANO1 block, NTR1 agonist, ANO1 activ)
CCOc1ccc(CN2CCC(C(=O)N3CCN(c4ccccc4F)CC3)CC2)cc1OC	none
COc1ccc(CCNC(=O)c2ccc3ccccc3n2)cc1OC	none
CC1=CC(=O)Nc2ccccc2S1	none (no result: ANO1 block, NTR1 agonist)
COC(=O)c1ccc(-n2c(C)cc(C(=O)CSc3cccc[n+]3[O-])c2C)cc1	M1 ag parental 16.1
C=CCn1c(SCc2ccc(C(=O)Nc3nccs3)cc2)nnc1-c1ccc(C)c(Cl)c1	ANO1 block 25
COc1cccc(-c2c(C(=O)N/N=C/c3ccco3)nnn2-c2nonc2N)c1	M1 ag parental 16
Cc1nn(-c2ccccc2)c(Cl)c1/C=N/Nc1nc2ccccc2[nH]1	ANO1 activ -7.3
COc1ccc(CNCCC(c2ccccc2)c2ccc3c(c2)OCO3)cc1 (stereo unspecified)	M1 ag parental 28
COc1ccc(Cc2c(C3CCCCC3)nc3c(C)cc(Br)cn23)c(C)c1	none (no result: ANO1 block, NTR1 agonist, ANO1 activ)
Cc1ccc(S(=O)(=O)NCc2c(Cl)cccc2Oc2ccccc2)cc1	ANO1 block 100
CCC(=O)NC(=S)Nc1ccc(S(=O)(=O)NC(C)=O)cc1	CHO-K1 Ca antag 28.9
CCOc1ccc(NS(=O)(=O)c2ccc(C(=O)NCC(c3cccs3)N3CCOCC3)cc2)cc1 (stereo unspecified)	M1 ag parental 24.7
N#Cc1ccccc1S(=O)(=O)NC(=O)[C@H]1O[C@@H](n2cnc3c(N)ncnc32)[C@H](O)[C@@H]1O	none (no result: ANO1 block, NTR1 agonist, ANO1 activ)
CC1(CO)CCCC1NCCNC1CCCC1(C)CO (stereo unspecified)	none (no result: ANO1 block, NTR1 agonist, ANO1 activ)
COc1cccc(S(=O)(=O)N(C)C[C@H]2Oc3ncc(Br)cc3C(=O)N([C@@H](C)CO)C[C@@H]2C)c1	none (no result: ANO1 block, NTR1 agonist, ANO1 activ)
Cc1cc2ncn(C3CC(=O)N(Cc4ccccc4)C3=O)c2cc1C (stereo unspecified)	M1 ag parental 17
COc1ccc(N=C2SC(CC(=O)Nc3ccccc3)C(=O)N2Cc2ccccn2)cc1 (stereo unspecified)	ANO1 activ -5.75
O=C(Nc1nc(-c2ccc(F)cc2)cs1)c1cccc(N2C(=O)CCC2=O)c1	none
CC(C)CC(=O)Nc1nc(=S)ss1	ANO1 block 100
